Measured values from PubChem BioAssay (NCI).
The panel holds about 83,000 compounds, 20% with a hit somewhere; the sample as a whole holds those more often.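 Interpretation: 100, growth as untreated; towards 0, rising growth inhibition; 0, no net growth; 0 to -100, cell death. Compounds scoring below 10 were considered active.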 Active and inactive are the calls of the source.

Legend:
Assay in all cases: NCI-60 one-dose screen, 48 h (100 = growth as untreated, 0 = no growth, -100 = all killed)
Conditions in all cases: 10 µM unless noted
T-47D breast = system: T-47D breast
BT-549 breast = system: BT-549 breast
MDA-MB-435 melanoma = system: MDA-MB-435 melanoma
SW-620 colon = system: SW-620 colon
MCF7 breast = system: MCF7 breast
HCT-116 colon = system: HCT-116 colon
HCC-2998 colon = system: HCC-2998 colon
KM12 colon = system: KM12 colon

Measured: growth

COc1cc(-c2cccc([N+](=O)[O-])c2)c(-c2nc(-c3ccccc3)c(-c3ccccc3)n2C2CC2)cc1OC
inactive: T-47D breast 23.9% | BT-549 breast 47.2% | MDA-MB-435 melanoma 67.4% | SW-620 colon 76.3% | MCF7 breast 34.8% | HCT-116 colon 26.8% | HCC-2998 colon 81.2% | KM12 colon 67.3%

COc1ccc(/C(C)=N/NS(=O)(=O)c2ccc(C)cc2)cc1OC
inactive: T-47D breast 87.8% | BT-549 breast 100% | MDA-MB-435 melanoma 103% | SW-620 colon 102% | MCF7 breast 102% | HCT-116 colon 95.1% | HCC-2998 colon 99.9% | KM12 colon 108%

O=C(/C=C/C12c3ccccc3C(c3ccccc31)C1C(=O)N(c3ccccc3)C(=O)C12)c1ccccc1 (stereo unspecified)
inactive: T-47D breast 40.7% | MCF7 breast 14.7%
active: BT-549 breast -2.69% | MDA-MB-435 melanoma -1.64% | SW-620 colon 1.65% | HCT-116 colon -57.7% | HCC-2998 colon -65%

COc1cc(/C=C/C(=O)c2cccc(-n3cc(-c4ccccc4)[nH]c3=O)c2)cc(OC)c1OC
active: T-47D breast -6.56% | BT-549 breast -13.1% | MDA-MB-435 melanoma -3.32% | SW-620 colon -29% | MCF7 breast -93.8% | HCT-116 colon -90.3% | HCC-2998 colon -81.4%

COC(=O)CCCNC(=O)C(=O)c1c(O)c(O)c(C(C)C)c2cc(C)c(-c3c(C)cc4c(C(C)C)c(O)c(O)c(C(=O)C(=O)NCCCC(=O)OC)c4c3O)c(O)c12
active: T-47D breast 4.43% | BT-549 breast 8.07% | HCT-116 colon -30.9%
inactive: MDA-MB-435 melanoma 13% | SW-620 colon 19.2% | MCF7 breast 10.9% | HCC-2998 colon 29.5%

Clc1ccc(-c2nc(NCCc3ccccc3)nc3c(NCCc4ccccc4)cnn23)cc1
inactive: T-47D breast 63.3% | BT-549 breast 63.6% | MDA-MB-435 melanoma 42.6% | SW-620 colon 33.5% | MCF7 breast 31.1% | HCT-116 colon 28.6% | HCC-2998 colon 72.4%

CCOC(=O)c1cnn2c(-c3ccc(Cl)cc3)nc(NCc3ccccc3)nc12
inactive: T-47D breast 43.3% | BT-549 breast 101% | MDA-MB-435 melanoma 56.2% | HCC-2998 colon 83.9% | KM12 colon 54%
active: SW-620 colon 4.94% | MCF7 breast 5.18% | HCT-116 colon -15.5%

Cc1ccc(C)c2c1C(=O)OC2=O
inactive: T-47D breast 96.1% | BT-549 breast 104% | MDA-MB-435 melanoma 114% | SW-620 colon 107% | MCF7 breast 93.5% | HCT-116 colon 96.4% | HCC-2998 colon 118%

CCOc1cc(N)ccc1C(=O)NCCCN(CC)CC
inactive: T-47D breast 101% | BT-549 breast 98.8% | MDA-MB-435 melanoma 106% | SW-620 colon 101% | MCF7 breast 96.4% | HCT-116 colon 98% | HCC-2998 colon 95.9% | KM12 colon 106%

C(=C\c1nc2ccccc2[nH]1)/c1nc2ccccc2[nH]1
inactive: T-47D breast 78.2% | BT-549 breast 118% | MDA-MB-435 melanoma 104% | SW-620 colon 108% | MCF7 breast 74.4% | HCT-116 colon 104% | HCC-2998 colon 88.4%

NC(=O)CC1(O)C=C(Br)C(=O)C(Br)=C1
inactive: T-47D breast 31% | BT-549 breast 28.8% | MDA-MB-435 melanoma 32.4% | MCF7 breast 25.6% | HCC-2998 colon 76.3%
active: SW-620 colon -36.1% | HCT-116 colon -61.9%

CCCCCCCCc1cc[n+](CC(=O)c2ccc(Br)cc2)cc1
inactive: BT-549 breast 77.8%
active: T-47D breast -16.6% | MDA-MB-435 melanoma -15.1% | SW-620 colon -33.7% | MCF7 breast -74% | HCT-116 colon -43.1% | HCC-2998 colon -67.4%

O=C1NCC(=O)N(Cc2ccco2)[C@H]1Cc1ccccc1
inactive: T-47D breast 88% | BT-549 breast 95.5% | MDA-MB-435 melanoma 104% | SW-620 colon 107% | MCF7 breast 91.5% | HCT-116 colon 95.9% | HCC-2998 colon 109%

O=C1CCC(N2C(=O)c3cccc(NCCCC4CCN(CCNC(=O)c5cc6c(o5)C(=O)c5ccccc5C6=O)CC4)c3C2=O)C(=O)N1 (stereo unspecified)
active: T-47D breast -5.59% | BT-549 breast -96.2% | MDA-MB-435 melanoma -97.1% | SW-620 colon -77.9% | MCF7 breast -65.4% | HCT-116 colon -56.9% | HCC-2998 colon -96%

O=[N+]([O-])c1ccc(-c2cc3c(Nc4ccc(Sc5nc6ccccc6s5)c(Cl)c4)ncnc3s2)cc1
inactive: T-47D breast 37.1% | BT-549 breast 87.6% | MDA-MB-435 melanoma 30.8% | SW-620 colon 49.5% | MCF7 breast 16.2% | HCT-116 colon 11.9% | HCC-2998 colon 49.7% | KM12 colon 35.1%

Cc1c(C(N)=O)sc2nc(C)n(/N=c3\scc(-c4ccccc4)n3Cc3ccccc3)c(=O)c12
inactive: T-47D breast 34.7% | MDA-MB-435 melanoma 12.2% | SW-620 colon 12.5% | MCF7 breast 17.3% | HCT-116 colon 29.1% | HCC-2998 colon 57.1%
active: BT-549 breast -6.7%

C[N+](C)(C)CCOC(OCC[N+](C)(C)C)(c1ccccc1)c1ccccc1
inactive: T-47D breast 106% | BT-549 breast 101% | MDA-MB-435 melanoma 121% | SW-620 colon 103% | MCF7 breast 92.8% | HCT-116 colon 105% | HCC-2998 colon 97%

C=C1C(=O)O[C@H]2[C@H]1CC/C(C(=O)NCCCCCCCCNC(=O)/C1=C/CC[C@@]3(C)O[C@H]3[C@H]3OC(=O)C(=C)[C@@H]3CC1)=C\CC[C@@]1(C)O[C@@H]21
inactive: T-47D breast 28.4% | BT-549 breast 51% | MDA-MB-435 melanoma 86.8% | SW-620 colon 14.2% | MCF7 breast 37.9% | HCT-116 colon 29.7% | HCC-2998 colon 97.2% | KM12 colon 93.1%

CN(C)CCn1cc(-c2ccc3c(Nc4ccc(CC(=O)Nc5cccc(F)c5)cc4)ncnc3c2)cn1
active: T-47D breast -39.7% [30 µM] | BT-549 breast -9.36% [30 µM] | MDA-MB-435 melanoma -71.7% [30 µM] | SW-620 colon -64.2% [30 µM] | MCF7 breast -56.9% [30 µM] | HCT-116 colon -11.9% [30 µM] | HCC-2998 colon -91.5% [30 µM] | KM12 colon -83.6% [30 µM]

CN1CCN(c2ccc(Nc3ncc(Cl)c(NC[C@@H]4CCCO4)n3)cc2)CC1
inactive: T-47D breast 62.2% | BT-549 breast 33.3% | MDA-MB-435 melanoma 44% | HCC-2998 colon 60.7%
active: SW-620 colon 7.44% | MCF7 breast 9.61% | HCT-116 colon 4.74% | KM12 colon 9.71%

COc1cc2c(cc1OC)-c1ccc3cc4c(cc3c1N(CCN(C)C)C2)OCO4
active: T-47D breast -12.3% | BT-549 breast -2.52% | SW-620 colon 9.79% | MCF7 breast 4.64% | HCT-116 colon -85.8%
inactive: MDA-MB-435 melanoma 40% | HCC-2998 colon 26.7% | KM12 colon 17.1%

c1ccc([P+](CCCc2n(Cc3ccc4ccccc4c3)c3ccccc3[n+]2Cc2ccc3ccccc3c2)(c2ccccc2)c2ccccc2)cc1
inactive: T-47D breast 56.9% | BT-549 breast 68.1% | MDA-MB-435 melanoma 25.2% | SW-620 colon 35.2% | MCF7 breast 73.9% | HCT-116 colon 24.2% | HCC-2998 colon 53.9%

CCNCCNc1cc(-c2ccc(Cl)cc2)c(C#N)c2nc3ccccc3n12
active: T-47D breast -60% | BT-549 breast -33.4% | MDA-MB-435 melanoma -85.7% | SW-620 colon -71.9% | MCF7 breast -22.8% | HCT-116 colon -78% | HCC-2998 colon 4.11%

CCN(CC)CC(=O)Nc1cccc(C(=O)OC(C)C)c1
inactive: T-47D breast 92% | BT-549 breast 66% | MDA-MB-435 melanoma 102% | SW-620 colon 115% | MCF7 breast 103% | HCT-116 colon 72.8% | HCC-2998 colon 99.5%

COc1ccc(/C(C)=C(\c2ccc(Cl)cc2)c2ccc(OCCN3CCCCCC3)cc2)cc1F
inactive: T-47D breast 53.6% | BT-549 breast 66.3% | MDA-MB-435 melanoma 52.4% | SW-620 colon 20.3% | MCF7 breast 24.1% | HCT-116 colon 22.9% | HCC-2998 colon 36.9%

Cc1cc(=O)[nH]c(N/N=C/c2cc(Br)ccc2O)n1
inactive: T-47D breast 25% | BT-549 breast 17.2% | MDA-MB-435 melanoma 47.3% | SW-620 colon 40.3% | HCC-2998 colon 32.5%
active: MCF7 breast 1.32% | HCT-116 colon 5.04%

CC(=O)Nc1ccc2c(c1)Cc1c(F)cccc1-2
inactive: T-47D breast 76.6% | BT-549 breast 109% | MDA-MB-435 melanoma 107% | SW-620 colon 102% | MCF7 breast 35.9% | HCT-116 colon 108% | HCC-2998 colon 94.2%

CCc1c(C(=O)N[C@@H]2c3cc(Cl)ccc3CC[C@@H]2O)[nH]c(C)c1C(C)=O
inactive: T-47D breast 70.4% | BT-549 breast 80.7% | MDA-MB-435 melanoma 97.4% | SW-620 colon 90.1% | MCF7 breast 85.3% | HCT-116 colon 51% | HCC-2998 colon 95.4%

NS(=O)(=O)Oc1ccc(NC(=O)C23CC4CC(CC(C4)C2)C3)cc1Cl
inactive: T-47D breast 75.4% | BT-549 breast 99.3% | MDA-MB-435 melanoma 99.5% | SW-620 colon 106% | MCF7 breast 97.3% | HCT-116 colon 107% | HCC-2998 colon 103% | KM12 colon 95.8%

O=C(NCc1cn(Cc2cccc(Oc3ccccc3)c2)nn1)c1cccnc1NCc1ccc(Cl)cc1
inactive: T-47D breast 31.9% | BT-549 breast 41.1% | SW-620 colon 36.9% | MCF7 breast 14.9% | HCT-116 colon 22.1%
active: MDA-MB-435 melanoma -2.51% | HCC-2998 colon 9.38%

O=C1CSC(c2ccc(O)cc2)N1c1nnc(Cn2cnnc2)o1 (stereo unspecified)
inactive: T-47D breast 92.3% | BT-549 breast 55.8% | SW-620 colon 67.4% | MCF7 breast 84% | HCT-116 colon 93% | HCC-2998 colon 112%
active: MDA-MB-435 melanoma -1.5%

CC1=NN(c2cccc(Cl)c2)C(=O)/C1=C\c1cn(CC(O)CN2CCCCC2)c2ccccc12 (stereo unspecified)
inactive: T-47D breast 83.3% | BT-549 breast 96.1% | MCF7 breast 41.1% | HCT-116 colon 10.2%
active: MDA-MB-435 melanoma 1.51% | SW-620 colon 7.47%

O=C(CCc1nc(-c2cccc(Cl)c2)no1)Nc1ccccn1
inactive: T-47D breast 107% | BT-549 breast 95.7% | MDA-MB-435 melanoma 105% | SW-620 colon 103% | MCF7 breast 90.2% | HCT-116 colon 99.1% | HCC-2998 colon 97.7% | KM12 colon 98%
